# Source: PubChem BioAssay (NCATS)
# Inconclusive results are not listed. A number with no mark means an inactive call. Activity calls are given as the source filed them. Calls come from the whole dose curve; as a rule, active = well fitted cell-killing curve with a large enough effect; inconclusive = small, poorly fitted or top-dose-only effect, or effect the other way; inactive = no such curve, though single readings can be large or run the other way.
# Experiment: Quantitative High-Throughput drug screen in 47 multiple myeloma cell lines against the NCATS MIPE library collection: OPM2_DSMZ cell viability assay (AID 1919872); note: nearly all actives have a fitted effect of over 30% in size
# Conditions: OPM2 myeloma viability, CellTiter-Glo ATP luminescence, 48 h; series mostly up to 45.8 µM; viability (% of DMSO): at the top concentration
# Method in brief: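 Steps: seed 500 cells per well; pin-transfer MIPE 4.0 library; incubate 48 h at 37C, 5% CO2, humidified; add CellTiter-Glo, 5 min room temperature; read luminescence.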
# Potency is the fitted concentration of half-maximal effect.
Compound,viability (% of DMSO),Potency
Cn1c(=O)c2[nH]cnc2n(C)c1=O,107%,–
CC[C@@]1(O)C(=O)OCc2c1cc1n(c2=O)Cc2cc3c(CN(C)C)c(O)ccc3nc2-1,–,16.6 µM (active)
O=c1[nH]cc(F)c(=O)[nH]1,110%,–
NCCS(=O)(=O)O,96.2%,–
CC#C[C@]1(O)CC[C@H]2[C@@H]3CCC4=CC(=O)CCC4=C3[C@@H](c3ccc(N(C)C)cc3)C[C@@]21C,–,1.18 µM (active)
CC(CCc1ccc(O)cc1)NCCc1ccc(O)c(O)c1 (stereo not drawn),–,18.7 µM (active)
CS(=O)(=O)CCNCc1ccc(-c2ccc3ncnc(Nc4ccc(OCc5cccc(F)c5)c(Cl)c4)c3c2)o1,–,16.6 µM (active)
NC(=O)NO,–,6.62 µM (active)
COc1ccccc1OCC(O)CN1CCN(CC(=O)Nc2c(C)cccc2C)CC1 (stereo not drawn),111%,–
CCOC(=O)Nc1ccc(NCc2ccc(F)cc2)nc1N,84.3%,–
CN(C)C(=O)C(CCN1CCC(O)(c2ccc(Cl)cc2)CC1)(c1ccccc1)c1ccccc1,–,18.7 µM (active)
CC1COc2c(N3CCN(C)CC3)c(F)cc3c(=O)c(C(=O)O)cn1c23 (stereo not drawn),103%,–
CC(C)NCC(O)c1ccc(O)c(O)c1 (stereo not drawn),79.6%,–
Cc1cn([C@H]2C=C[C@@H](CO)O2)c(=O)[nH]c1=O,109% [at 92.2 µM],–
O=C1N(c2ccccc2)c2ccccc2C1(Cc1ccncc1)Cc1ccncc1,120%,–

# Experiment: Quantitative High-Throughput drug screen in 47 multiple myeloma cell lines against the NCATS MIPE library collection: KMS11_JCRBsus cell viability assay (AID 1919873); note: nearly all actives have a fitted effect of over 50% in size;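 for viability (% of control): 100% = DMSO-only wells and 0% = media-only wells without cells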
# Conditions: KMS11 myeloma viability, CellTiter-Glo ATP luminescence, 48 h; series mostly up to 45.8 µM; viability (% of control): at the top concentration
# Method in brief: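 Readout: median RLU from CellTiter-Glo after 5 min at room temperature. Preceding step was 48 h drug treatment of 500 cells/well at 37 °C, 5% CO2, with DMSO-only and media-only control wells.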
Compound,viability (% of control) [%],Potency
Cn1c(=O)c2[nH]cnc2n(C)c1=O,107,–
CC[C@@]1(O)C(=O)OCc2c1cc1n(c2=O)Cc2cc3c(CN(C)C)c(O)ccc3nc2-1,–,3.72 µM (active)
O=c1[nH]cc(F)c(=O)[nH]1,–,13.2 µM (active)
NCCS(=O)(=O)O,112,–
CC#C[C@]1(O)CC[C@H]2[C@@H]3CCC4=CC(=O)CCC4=C3[C@@H](c3ccc(N(C)C)cc3)C[C@@]21C,–,7.43 µM (active)
CC(CCc1ccc(O)cc1)NCCc1ccc(O)c(O)c1 (stereo not drawn),–,26.4 µM (active)
Cc1ccccc1N1C(=O)c2cc(S(N)(=O)=O)c(Cl)cc2NC1C (stereo not drawn),129,–
CS(=O)(=O)CCNCc1ccc(-c2ccc3ncnc(Nc4ccc(OCc5cccc(F)c5)c(Cl)c4)c3c2)o1,–,20.9 µM (active)
COc1ccc2c(c1)c(CC(=O)O)c(C)n2C(=O)c1ccc(Cl)cc1,109,–
COc1ccc2[nH]cc(CCNC(C)=O)c2c1,105,–
NC(=O)NO,–,0.526 µM (active)
CNCCCC12CCC(c3ccccc31)c1ccccc12,–,9.35 µM (active)
COc1cc2nc(N3CCN(C(=O)c4ccco4)CC3)nc(N)c2cc1OC,–,13.2 µM (active)
COc1ccccc1OCC(O)CN1CCN(CC(=O)Nc2c(C)cccc2C)CC1 (stereo not drawn),116,–
O=C1c2c(O)ccc(O)c2C(=O)c2c(NCCNCCO)ccc(NCCNCCO)c21,–,1.48 µM (active)
Nc1nc2c(ncn2COC(CO)CO)c(=O)[nH]1,–,18.7 µM (active)
CN(C)C(=O)C(CCN1CCC(O)(c2ccc(Cl)cc2)CC1)(c1ccccc1)c1ccccc1,–,10.5 µM (active)
Nc1ccn([C@H]2CC[C@@H](CO)O2)c(=O)n1,103,–
CC(C)NCC(O)c1ccc(O)c(O)c1 (stereo not drawn),–,16.6 µM (active)
CN(C)CCCN1c2ccccc2CCc2ccc(Cl)cc21,–,20.9 µM (active)
NC12CC3CC(CC(C3)C1)C2,–,16.6 µM (active)
CN(CCOc1ccc(NS(C)(=O)=O)cc1)CCc1ccc(NS(C)(=O)=O)cc1,111,–
CCN1CCCC1CNC(=O)c1cc(S(=O)(=O)CC)c(N)cc1OC (stereo not drawn),107,–
Cn1cnc2c1c(=O)[nH]c(=O)n2C,–,9.35 µM (active)
CN1C(C(=O)Nc2ccccn2)=C(O)c2ccccc2S1(=O)=O,119,–
CC(C(=O)O)c1cccc(C(=O)c2ccccc2)c1 (stereo not drawn),101,–
CN(Cc1cnc2nc(N)nc(N)c2n1)c1ccc(C(=O)N[C@@H](CCC(=O)O)C(=O)O)cc1,–,0.0935 µM (active)
O=C1N(c2ccccc2)c2ccccc2C1(Cc1ccncc1)Cc1ccncc1,116,–
